Screens from PubChem.
Hits are enriched below; roughly 2.3% of the tested compounds scored in any of these assays.
Giardia killer – kills Giardia lamblia | 340,000 compounds, 0.15% hits | activity change, % at 7.66 µM, hits read low | Giardia lamblia trophozoite viability | AID 540267; in the data active = activity change below about -80%; inconclusive = between about -30% and that limit;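 note: parasites exposed to compound for two days anaerobically before the ATP read; % is set by controls: 0 for no effect and ±100 for the full control effect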
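Trophozoite viability was measured as ATP-dependent luminescence, read 15-30 min after reagent addition. Before that, parasites at 100 cells/well were exposed to compounds for 48 h, anaerobically, at 37 deg C.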
Nrf2 ARE act – activators of Nrf2 (ARE) signaling | AREc32 ARE-luciferase reporter (MCF7-derived line), luminescence, 24 h | Potency, µM (highest dose often 46.1 µM), inactives show at the top dose activation, actives largely listed as activators | 410,000 compounds, 0.31% hits | AID 624171; note: potency is the fitted concentration of half-maximal effect; % of control where 0% means no effect; nearly all actives have a fitted effect of over 65% in size
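Nrf2 activation is followed as ARE-luciferase induction in the AREc32 line after one day of compound treatment; luminescence is read with Steady-Glo.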
Apoferritin bind – candidate novel general anesthetic via apoferritin binding; Potency, µM (highest dose often 77.5 µM), for the others: at the top dose activity change, negative = displacement, most hits filed as inhibitors; P02791; AID 485281; 350,000 compounds, 0.074% hits; apoferritin/1-aminoanthracene competitive binding, fluorescence; note: potency is the fitted concentration of half-maximal effect; % is set by controls: 0 for no effect and ±100 for the full control effect; nearly all actives have a fitted effect of over 20% in size
Target sequence (P02791 2-175 limits assumed): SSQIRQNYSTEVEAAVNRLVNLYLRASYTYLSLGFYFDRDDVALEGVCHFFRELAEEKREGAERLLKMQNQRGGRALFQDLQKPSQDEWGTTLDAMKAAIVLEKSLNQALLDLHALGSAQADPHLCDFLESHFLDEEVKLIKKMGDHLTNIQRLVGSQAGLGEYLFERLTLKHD
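Concentration-response curves derived by four-parameter Hill fitting of normalized fluorescence, where compounds displaced 1-AMA from 10 uM horse apoferritin following a brief 10 min room-temperature incubation; propofol titration acted as positive control.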
A549 tox – A549 cytotoxicity, counter-screen for Nrf2 inhibitors. A549 ARE-Fluc cells, CellTiter-Fluor viability, 18-24 h. Potency, µM (doses to about 46 µM), for the others: at the top dose activity change, negative = cytotoxicity, usual class: inhibitors. 390,000 compounds, 0.16% hits. AID 504648; note: potency is the fitted concentration of half-maximal effect; % is set by controls: 0 for no effect and ±100 for the full control effect
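Cytotoxicity counterscreen: CellTiter-Fluor fluorescence was measured in A549 ARE_Fluc cells after 18-24 h of compound exposure in a concentration series. The subsequent BugLite luminescent read reports ARE-luciferase activity.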
Nrf2 block – Nrf2 pathway inhibition. 360,000 compounds, 2.1% hits. A549 ARE-Fluc reporter, luciferase luminescence, 18-24 h. Potency, µM (doses to about 46 µM), without a hit: at the highest dose activity change, negative = inhibition, hits mostly inhibitors; note: potency is the fitted concentration of half-maximal effect; % is set by controls: 0 for no effect and ±100 for the full control effect; nearly all actives have a fitted effect of over 60% in size
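Nrf2 activity is the BugLite luminescence, read 15 min after reagent at room temperature, following CellTiter-Fluor cytotoxicity readout (30 min, 37C). Compound titrations were applied for 18-24 h to 5000 A549 ARE_Fluc cells/well in 5% FBS OPTI-MEM.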
mIDH1 inhibitor – human IDH1 R132H inhibition; O75874; IDH1-R132H enzyme, NADPH consumption, diaphorase/resazurin fluorescence; Potency, µM (series often up to 76.6 µM), for the others: top-dose activity change, negative = inhibition, actives largely listed as inhibitors; 390,000 compounds, 0.093% hits; AID 602179; note: potency is the fitted concentration of half-maximal effect; % is set by controls: 0 for no effect and ±100 for the full control effect; nearly all actives have a fitted effect of over 65% in size
Target sequence (O75874 whole entry R132H, stated change not applied): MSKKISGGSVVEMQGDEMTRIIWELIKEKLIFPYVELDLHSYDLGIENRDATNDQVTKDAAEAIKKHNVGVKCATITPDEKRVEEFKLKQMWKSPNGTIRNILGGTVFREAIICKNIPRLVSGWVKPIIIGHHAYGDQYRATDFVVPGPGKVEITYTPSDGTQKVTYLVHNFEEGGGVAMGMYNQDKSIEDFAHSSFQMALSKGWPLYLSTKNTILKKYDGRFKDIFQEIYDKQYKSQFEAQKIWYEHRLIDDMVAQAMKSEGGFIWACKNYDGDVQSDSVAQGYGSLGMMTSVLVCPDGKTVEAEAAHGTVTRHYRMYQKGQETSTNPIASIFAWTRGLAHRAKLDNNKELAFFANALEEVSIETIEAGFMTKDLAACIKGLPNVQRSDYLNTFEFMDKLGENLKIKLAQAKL
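IDH1-R132H (0.5 ug/mL) preincubated 30 min with compound, then NADPH (0.016 mM) and alpha-KG (2 mM) added; 80 min at RT, pH 7.5. Remaining NADPH coupled via diaphorase/resazurin to fluorescence (540/590 nm); concentration-response curves normalized to no-enzyme control.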
Active calls of the source: *; [ ] = dose if it differs, or a comment. Unless noted, calls come from the whole dose curve; as a rule, active = well fitted curve in the direction sought with a large enough effect; inconclusive = small, poorly fitted or top-dose-only effect, or another doubt; inactive = no such curve, though single readings can be large; an effect the other way counts as inactive or inconclusive.

Screening CC(C)C(=O)Nc1cccc(COc2ccc(CN(Cc3ccccc3)C(=O)OC(C)(C)C)cc2)c1 returned Giardia killer 4, Nrf2 ARE act 4%, A549 tox -4%, Nrf2 block 16µM* and mIDH1 inhibitor -3%[38.3 µM].
CNC(=S)N(CCc1c(C)[nH]c2ccc(C)cc12)Cc1cc(OC)c(OC)c(OC)c1 was read as Giardia killer inconclusive, Nrf2 ARE act 0%, Apoferritin bind -13%, A549 tox inconclusive, Nrf2 block 23µM* and mIDH1 inhibitor 0%.
`Cc1ccc(NC(=O)CN2CCCC2c2cccs2)cc1S(=O)(=O)N1CCCCC1` (stereo unspecified) gave Giardia killer 1, Nrf2 ARE act 1%, A549 tox -15%, Nrf2 block 21µM* and mIDH1 inhibitor -9%.
For COc1cc2c(cc1OC)C(c1ccc(-c3cc(Cl)ccc3Cl)o1)=NCC2 the results were Giardia killer -1, Nrf2 ARE act -1%, Apoferritin bind -8%, A549 tox inconclusive, Nrf2 block 16µM* and mIDH1 inhibitor 4%.
COc1ccc(NC(=O)C2CCCN(c3ncnc4onc(C)c34)C2)cc1OC (stereo unspecified) was read as Nrf2 ARE act 3%, Apoferritin bind -9%, A549 tox 0% and mIDH1 inhibitor 0%.
Screening CN(C)c1ccc(C2CC(c3cccc(NS(C)(=O)=O)c3)=NN2C(=O)c2ccccc2)cc1 (stereo unspecified) returned Giardia killer 13, Nrf2 ARE act 3%, Apoferritin bind -8%, A549 tox inconclusive, Nrf2 block 23µM* and mIDH1 inhibitor -5%.
For CCc1ccc(-c2cc(C)no2)cc1S(=O)(=O)NCCCN1CCN(c2ccccc2)CC1 the results were Giardia killer -18, Nrf2 ARE act 1%, Apoferritin bind 52%, A549 tox -28%, Nrf2 block 13µM* and mIDH1 inhibitor 4%.
Screening CC(C)(C)OC(=O)Cc1nnc(C(C(=O)OCc2ccccc2)c2ccccc2)s1 (stereo unspecified) returned A549 tox 2% and Nrf2 block 8%.
Cc1c(C#N)c(NC(=O)CCl)n(Cc2cccs2)c1C was read as Giardia killer 8, Nrf2 ARE act inconclusive, Apoferritin bind -12%, A549 tox inconclusive, Nrf2 block 15µM* and mIDH1 inhibitor -7%.
`CCc1cccc(CC)c1NC(=O)C1SC(=Nc2ccccc2C)C(c2nc3ccccc3s2)=C1N` (stereo unspecified) gave Giardia killer 0, Nrf2 ARE act 1%, Apoferritin bind -8%, A549 tox -22%, Nrf2 block 15µM* and mIDH1 inhibitor 4%.
For Nc1nonc1C(=O)NCCNc1ncccc1[N+](=O)[O-] the results were Giardia killer -5, Nrf2 ARE act 2%, Apoferritin bind -8%, A549 tox inconclusive, Nrf2 block 18µM* and mIDH1 inhibitor 13%.
CCN(C(=O)c1nn(-c2ccc(C)cc2)c(=O)c2c1c1ccccc1n2C)c1ccc(F)cc1 was read as Nrf2 ARE act -1%, Apoferritin bind -5%, A549 tox 2% and Nrf2 block -1%.
Screening CC1CCN(c2ncnc3c2cnn3Cc2ccc(Cl)cc2)CC1 returned Giardia killer -7, Nrf2 ARE act 2%, Apoferritin bind -23%, A549 tox -7%, Nrf2 block inconclusive and mIDH1 inhibitor 3%.
O=C(Cc1cccs1)N/N=C\c1ccc([N+](=O)[O-])s1 was read as Giardia killer -85*, Nrf2 ARE act 0%, Apoferritin bind -23%, A549 tox -22%, Nrf2 block inconclusive and mIDH1 inhibitor 0%.
Screening Cc1c(/C=N\NC(=O)C2COc3ccccc3O2)c2ccccc2n1C (stereo unspecified) returned Giardia killer -10, Nrf2 ARE act 0%[9.22 µM], Apoferritin bind -9%, A549 tox -12%, Nrf2 block inconclusive and mIDH1 inhibitor 3%.
For COc1ccc(-c2ccc3ncnc(NCCc4cnc[nH]4)c3c2)cc1OC the results were A549 tox inconclusive and Nrf2 block -17%.
For COc1ccccc1-c1ccc(/C=C2/C=C(C)OC2=O)o1 the results were Giardia killer 7, Nrf2 ARE act 14%, Apoferritin bind 7%, A549 tox 6%, Nrf2 block inconclusive and mIDH1 inhibitor 3%.
`CN(C)S(=O)(=O)c1ccc(C(=O)Nc2nnc(SCC(=O)N3CCOCC3)s2)cc1` gave Nrf2 ARE act 0% and mIDH1 inhibitor -2%.
`CCOC(=O)c1ccc(N2C(=O)c3[nH]nc(-c4ccc(C)cc4)c3C2c2cccc(F)c2)cc1` (stereo unspecified) gave Nrf2 ARE act 0%, Apoferritin bind -3%, A549 tox -18%, Nrf2 block 21µM* and mIDH1 inhibitor -10%.
`CC(C)CC(=O)NC(=S)Nc1cccc(NC(=O)c2ccccc2)c1` gave Giardia killer 9, Nrf2 ARE act 4%, Apoferritin bind -3%, A549 tox -16%, Nrf2 block 15µM* and mIDH1 inhibitor 6%.
`CC(=O)c1c(C)[nH]c(C(=O)OCC(=O)NCCc2ccc(Cl)cc2)c1C` gave Giardia killer -15, Nrf2 ARE act 5%, Apoferritin bind inconclusive, A549 tox -3% and mIDH1 inhibitor 1%.
Screening COc1ccc(CC(=O)Nc2nc(-c3cc(OC)ccc3OC)cs2)cc1 returned Giardia killer 5, Nrf2 ARE act 0%, Apoferritin bind -10%, A549 tox -20%, Nrf2 block 12µM* and mIDH1 inhibitor 7%.
Screening COc1ccc(C(C)(C)C)cc1NC(=O)Nc1ccc2c(c1)OCO2 returned Giardia killer 4, Nrf2 ARE act -1%, Apoferritin bind -2%, A549 tox inconclusive, Nrf2 block 23µM* and mIDH1 inhibitor 8%.
COc1ccc2ccccc2c1C(=O)/C=C\c1ccoc1 was read as Giardia killer -23, Nrf2 ARE act 13µM*, Apoferritin bind -13%, A549 tox -3%, Nrf2 block 11% and mIDH1 inhibitor -1%.
`O=C1CCCN2N=C(SCC(=O)Nc3cccc(C(F)(F)F)c3)SC2=N1` gave Giardia killer -9, Nrf2 ARE act 6%, Apoferritin bind 4%, A549 tox 0%, Nrf2 block 16µM* and mIDH1 inhibitor 3%.
For O=C1c2cccc3c([N+](=O)[O-])ccc(c23)C(=O)N1O the results were Giardia killer -24, Nrf2 ARE act 13µM*, Apoferritin bind -6%, A549 tox -13%, Nrf2 block inconclusive and mIDH1 inhibitor 7%.
